Data reported in the supplement of paper PMC8728848.
Shown is part of a subset that was picked to be rich in the strongest signals.

Assays:
Test in all cases: glycan array binding signal (z-score within array); higher = stronger binding
Conditions in all cases: glycan notation: IUPAC condensed, linker removed; mutation: Y228A
[1] = molecular target: Gal(b1-3)[Neu5Ac(a2-6)]GalNAc
Method in brief: (§1)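 The binding signal is a Z-score computed within each array. Data were drawn from 3228 arrays in the Consortium for Functional Glycomics database, restricted to those with a known protein sequence. Scores were averaged over arrays of the same protein sequence at different concentrations or buffers, and over linkers, and negative values can be taken as non-binding.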

[2] = molecular target: Gal(b1-4)Glc6S
Method in brief: as §1

[3] = molecular target: Gal(b1-4)GlcNAc(b1-2)[Gal(b1-4)GlcNAc(b1-6)]Man(a1-6)[GlcNAc(b1-4)][Gal(b1-4)GlcNAc(b1-2)[Gal(b1-4)GlcNAc(b1-4)]Man(a1-3)]Man(b1-4)GlcNAc(b1-4)[Fuc(a1-6)]GlcNAc
Method in brief: as §1

[4] = molecular target: Gal(b1-4)GlcNAc(b1-6)Gal(b1-4)GlcNAc
Method in brief: as §1

[5] = molecular target: Gal(b1-4)GlcNAc(b1-6)[Gal(b1-4)GlcNAc(b1-3)]GalNAc
Method in brief: as §1

[6] = molecular target: Gal3S(b1-3)GalNAc
Method in brief: as §1

[7] = molecular target: Gal3S4S(b1-4)GlcNAc
Method in brief: as §1

[8] = molecular target: Gal4S6S(b1-4)GlcNAc
Method in brief: as §1

[9] = molecular target: Gal6S(b1-3)GlcNAc6S
Method in brief: as §1

[10] = molecular target: Gal6S(b1-4)Glc6S
Method in brief: as §1

[11] = molecular target: GalNAc(b1-3)Gal(a1-4)Gal(b1-4)GlcNAc
Method in brief: as §1

[12] = molecular target: GalNAc3S(b1-4)GlcNAc
Method in brief: as §1

[13] = molecular target: Glc(b1-4)Glc
Method in brief: as §1

[14] = molecular target: GlcA3S(b1-3)Gal(b1-4)GlcNAc(b1-2)Man
Method in brief: as §1

[15] = molecular target: GlcNAc(b1-2)[GlcNAc(b1-6)]Man(a1-6)[GlcNAc(b1-2)Man(a1-3)]Man(b1-4)GlcNAc(b1-4)[Fuc(a1-6)]GlcNAc
Method in brief: as §1

[16] = molecular target: GlcNAc(b1-3)Gal(b1-4)GlcNAc(b1-3)Gal(b1-4)GlcNAc(b1-3)Gal(b1-4)GlcNAc(b1-2)Man(a1-3)[GlcNAc(b1-3)Gal(b1-4)GlcNAc(b1-3)Gal(b1-4)GlcNAc(b1-3)Gal(b1-4)GlcNAc(b1-2)Man(a1-6)]Man(b1-4)GlcNAc(b1-4)[Fuc(a1-6)]GlcNAc
Method in brief: as §1

[17] = molecular target: GlcNAc(b1-3)[GlcNAc(b1-6)]Gal(b1-4)GlcNAc
Method in brief: as §1

[18] = molecular target: GlcNAc(b1-3)[GlcNAc(b1-6)]GalNAc
Method in brief: as §1

[19] = molecular target: Man(a1-2)Man(a1-2)Man(a1-6)[Man(a1-3)]Man
Method in brief: as §1

[20] = molecular target: Man(a1-3)[Man(a1-6)]Man(a1-6)[Man(a1-3)]Man
Method in brief: as §1

[21] = molecular target: Neu5Ac(a2-3)Gal(b1-3)GlcNAc(b1-3)Gal(b1-3)GlcNAc
Method in brief: as §1

[22] = molecular target: Neu5Ac(a2-3)Gal(b1-3)[Neu5Ac(a2-6)]GlcNAc(b1-3)[Fuc(a1-3)[Gal(b1-4)]GlcNAc(b1-6)]Gal(b1-4)Glc
Method in brief: as §1

[23] = molecular target: Neu5Ac(a2-3)Gal(b1-4)GlcNAc(b1-2)Man(a1-3)[Neu5Ac(a2-6)Gal(b1-4)GlcNAc(b1-2)Man(a1-6)]Man(b1-4)GlcNAc(b1-4)GlcNAc
Method in brief: as §1

[24] = molecular target: Neu5Ac(a2-3)Gal(b1-4)GlcNAc(b1-3)Gal
Method in brief: as §1

[25] = molecular target: Neu5Ac(a2-3)Gal(b1-4)[Fuc(a1-3)]GlcNAc
Method in brief: as §1

[26] = molecular target: Neu5Ac(a2-6)Gal(b1-4)GlcNAc(b1-3)Gal(b1-4)GlcNAc(b1-3)Gal(b1-4)GlcNAc
Method in brief: as §1

[27] = molecular target: Neu5Gc(a2-3)Gal(b1-3)GlcNAc
Method in brief: as §1

[28] = molecular target: Neu5Gc(a2-3)Gal(b1-3)[Fuc(a1-4)]GlcNAc
Method in brief: as §1

B1: Epa1-NP-mutant-Y228A (Candida glabrata), Q6VBJ0 (protein)
chain: MILNPALFLNKCVCIYTTLILLLLTNGGYATSSNDISLASKDPTTFPLGCSPDITTPKKGLSMELYSYDFRKKGSYPCWDAAYLDPNYPRTGYKSHRLLAKVDGVTGNINFYYHATKGCTPQLGHLPASYNYPKPLTMTNFTMLLYGYFRPKVTGFHTFTISADDLLFVNFGAGNAFDCCRRDSSADHFGNYQAYAIWGSKTAKDELTVHLDAGVYYPIRLFYNNREADGALSFTFKTESNENTVSDFSEYFFSLDDTEEGCPGLISYDSSCASVKTSKIIGIDYHTETPNENLVPITKTIYHLGIPCTGTTTTPLCGSGFYDPLANKCVTINTSSTSSVTKTTSHTTSKEVSFHSSISSQKTLIPKSIPSPYGPIKSQSIPTEMETSSEISSSEYAFSDVISTPSHSPYTKKHSSLNSSSYTSTVIHSLTSYSISQGIFSTSLSEQNITSKSSTDKFSTATSMSNNITQSSIIISQFSTNNENYTTTSMHTSSDKISTETLNNSISTTTSILFSNSSTILKNNTTIISSDKDTHYHPVNPTIVCSTNKTEIICASITQPSISNSNNHWSSSVLKFNSTTVRSTLPSSAGSNETSINVPFSSSTESNTSTSSTSTSNSKMVRSTLPSSAGSNETSISVPFSSSTESNTSTSSTSTSNSKMVRSTLPSSAGSNETSINVPFSSSTESNTSTSSTSTSNSKTVRSTPFSSAGIIMTSLSQRNNKSASSYASSNSKCYNTADSCRKVHSTPSYLLTSSYTSEGVDYDCSLVSTKLKINDTNCVNNKHTTKSCLKTSVTTTIPTLEIKTARKSSSNTIGLHSYPTSSPNKSISSAPIIGYISSFKTIKTASPSYQTSDLTTITTITSLNNPGSTAVENTHESNDKSRKTSSNDISSKHSVIKETKDAVESSNKSHQTNTLKCSSIIIASSSHNSYESLGGTTLTLTLSKVYSPQNNDTLPFLEISEVNPSRTVLPESSKMMQYLTSTEERNKTARNTIATNIVSISTFHFEGEGNAIRMGYTQLLLMLIGIIVMNIGT
glycan array binding signal (z-score) [1]: 0.209 | glycan array binding signal (z-score) [2]: 2.93 | glycan array binding signal (z-score) [3]: 0.803 | glycan array binding signal (z-score) [4]: 2.72 | glycan array binding signal (z-score) [5]: 0.637 | glycan array binding signal (z-score) [6]: -0.153 | glycan array binding signal (z-score) [7]: -0.259 | glycan array binding signal (z-score) [8]: -0.16 | glycan array binding signal (z-score) [9]: 5.91 | glycan array binding signal (z-score) [10]: 4.82 | glycan array binding signal (z-score) [11]: -0.145 | glycan array binding signal (z-score) [12]: -0.321 | glycan array binding signal (z-score) [13]: -0.246 | glycan array binding signal (z-score) [14]: -0.24 | glycan array binding signal (z-score) [15]: 0.217 | glycan array binding signal (z-score) [16]: -0.139 | glycan array binding signal (z-score) [17]: -0.235 | glycan array binding signal (z-score) [18]: -0.277 | glycan array binding signal (z-score) [19]: -0.127 | glycan array binding signal (z-score) [20]: -0.287 | glycan array binding signal (z-score) [21]: -0.295 | glycan array binding signal (z-score) [22]: -0.172 | glycan array binding signal (z-score) [23]: -0.237 | glycan array binding signal (z-score) [24]: -0.11 | glycan array binding signal (z-score) [25]: -0.209 | glycan array binding signal (z-score) [26]: -0.307 | glycan array binding signal (z-score) [27]: -0.069 | glycan array binding signal (z-score) [28]: -0.119
